Source: PubChem BioAssay (Broad Institute)
Sampled rows, rich in hits. Any-hit rate of the full collection: about 3.1%.
FGF22 binding: binders of human FGF22 protein, primary screen, FGF22 synaptogenesis inhibitor project, biophysical, thermal shift, single point. Fibroblast growth factor 22 (Homo sapiens), Q9HCT0. recombinant FGF22 thermal shift, SYPRO orange fluorescence; percent of sucrose octasulfate shift, DMSO zero. activity (Tm shift, normalised), % at 9.99 µM. 340,000 compounds, 1.5% hits;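 active = mean Tm shift, scaled 0 neutral to 100 positive control, at about 1.3% or above, every replicate too, limit read from the data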
Target sequence (Q9HCT0 whole entry, looked up): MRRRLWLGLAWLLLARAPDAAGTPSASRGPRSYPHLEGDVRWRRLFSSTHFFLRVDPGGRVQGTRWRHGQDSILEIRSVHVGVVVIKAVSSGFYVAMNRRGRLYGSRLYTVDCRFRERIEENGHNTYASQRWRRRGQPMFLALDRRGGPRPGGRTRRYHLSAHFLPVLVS
CASP6 VEID inh: human caspase-6 inhibitors, primary screen, biochemical, VEID-R110 fluorescence, single point, set 2; AID 686996, 2013; 350,000 compounds, 0.53% hits; inhibition, % at 12.5 µM; purified caspase-6, Z-VEID-R110 cleavage fluorescence; P55212;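 active = mean inhibition across replicates at least about 35%, with every replicate also reaching that limit, limit read from the data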;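 note: 0% = median of neutral control wells and 100% = no fluorescence left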
Target sequence (P55212 24-179 limits assumed): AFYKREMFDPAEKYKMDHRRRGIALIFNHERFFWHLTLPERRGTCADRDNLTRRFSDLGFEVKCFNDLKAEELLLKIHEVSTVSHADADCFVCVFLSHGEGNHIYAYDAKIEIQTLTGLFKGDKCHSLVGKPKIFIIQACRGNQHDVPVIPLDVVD
Target sequence (P55212 194-293 limits assumed): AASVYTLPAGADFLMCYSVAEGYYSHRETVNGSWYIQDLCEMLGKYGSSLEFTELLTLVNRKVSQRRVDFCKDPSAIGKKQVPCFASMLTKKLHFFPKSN
SIRT5 block: SIRT5 desuccinylase inhibitors, primary screen, biochemical, fluorescence imaging, single point, set 5; NAD-dependent protein deacylase sirtuin-5, mitochondrial (Homo sapiens), Q9NXA8; Purified SirT5, succinyl-peptide AMC, trypsin-coupled fluorescence; inhibition, % at 15 µM; 330,000 compounds, 1.1% hits; in the data active = inhibition above about 15%
ERAP1 inh: human ERAP1 aminopeptidase inhibitors, primary screen, biochemical, single point, plate reader; Endoplasmic reticulum aminopeptidase 1 (Homo sapiens), Q9NZ08; recombinant ERAP1, Leu-AMC fluorescence, 60 min; inhibition, % at 10.7 µM; 340,000 compounds, 0.15% hits; AID 652197, 2013;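 active = mean replicate inhibition of at least 30%, or all replicates individually reaching that 30% level; inactive = mean below 30% and not every replicate reaching it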;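 note: 0% = neutral control wells and 100% = L-leucinethiol positive control wells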
Starred values were filed as active, the others as inactive; / = not tested or not shown; ! = repeats disagree.

SMILES	FGF22 binding	CASP6 VEID inh	SIRT5 block	ERAP1 inh
CC(C)C#Cc1cnc2c(c1)C(=O)N([C@@H](C)CO)C[C@@H](C)[C@H](CN(C)C(=O)Nc1cc(F)ccc1F)O2	0	-3	-1	1
O=C(NCc1n[nH]c(=S)n1-c1ccccc1Cl)c1ccc(S(=O)(=O)N2CCCCC2)cc1	0	3	-1	-3
Cc1ccc(CN(C)C[C@H]2OCc3cn(nn3)CCCC(=O)N([C@@H](C)CO)C[C@@H]2C)cc1	0	-1	-1	2
Nc1ccc2cn[nH]c2c1	0	44*	1	1
CC1CCCC(C)N1CCCNC(=O)c1cc2c(s1)-c1ccccc1OC2 (stereo not given)	0	/	-105	32*
C[C@@H]1CN([C@@H](C)CO)C(=O)c2c(c3ccccc3n2C)-c2ccccc2CO[C@H]1CN(C)S(=O)(=O)c1ccc(Cl)cc1	0	-1	1	2
CC(=C/c1ccc(C(C)C)cc1)/C=N/NC(=O)c1ccncc1	43*	-4	2	1
O=C(OCC(=O)N1N=C(c2ccc(Cl)cc2)CC1c1ccco1)c1cncc(Br)c1 (stereo not given)	0	41*	/	-1
Cc1noc(C)c1S(=O)(=O)Nc1ccc2c(c1)C(=O)N([C@@H](C)CO)C[C@@H](C)[C@H](CN(C)Cc1ccc(C(F)(F)F)cc1)OCCCC[C@@H](C)O2	0	1	17*	1
COC(=O)C[C@H]1C[C@H]2c3cc(NC(=O)Cc4ccncc4)ccc3O[C@H]2[C@H](CO)O1	0	3	0	-1
NS(=O)(=O)c1ccc(NC(=O)Nc2ccc(S(N)(=O)=O)cc2)cc1	0	-1	15*	/
CSc1ccccc1OCc1cc(C(=O)N(C)C2CCCc3ccccc32)no1 (stereo not given)	0	-3	20*	0
CC(=O)c1ccc(-n2nnnc2SCC(=O)Nc2sc(C)c(C)c2C#N)cc1	44*	1	-3	0
C[C@@H]1CN([C@H](C)CO)S(=O)(=O)c2ccc(C3=CCCC3)cc2O[C@H]1CN(C)C(=O)c1ccncc1	0	2	-11	3
COc1ccc(S(=O)(=O)N(C)C[C@H]2OCCCC[C@H](C)Oc3ccc(NS(=O)(=O)c4cn(C)cn4)cc3C(=O)N([C@@H](C)CO)C[C@H]2C)cc1	0	-1	2	1
COc1ccccc1-c1cnc2c(c1)C(=O)N([C@H](C)CO)C[C@@H](C)[C@H](CN(C)Cc1cncnc1)O2	0	-2	-8	1
CCCC#Cc1ccc2c(c1)O[C@H](CN(C)S(=O)(=O)c1cccc(OC)c1)[C@H](C)CN([C@H](C)CO)S2(=O)=O	1	3	17*!	0
COCC(=O)N(C)C[C@H]1Oc2cc(C3=CCCCC3)ccc2S(=O)(=O)N([C@H](C)CO)C[C@@H]1C	0	1	0	2
C[C@@H]1CN([C@H](C)CO)C(=O)c2cc(NC(=O)Cc3ccccc3)ccc2O[C@H]1CN(C)Cc1ccc(Cl)c(Cl)c1	-1	-1	13	1
COc1ccccc1NC(=O)COC(=O)c1c[nH]c(=O)[nH]c1=O	0	-2	/	1
O=C(COC(=O)c1ccc(Br)o1)NCc1ccc(F)cc1	27*	-1	-2	-2
COc1ccc(S(=O)(=O)Nc2ccc3c(c2)[C@H]2C[C@H](CC(=O)N(C)C)O[C@@H](CO)[C@H]2O3)cc1	0	0	-1	-1
O=S(c1ccccc1O)S(=O)c1ccccc1O (stereo not given)	1	62*	26*	99*
Cc1ccc(S(=O)(=O)N(C)C[C@@H]2Oc3c(NC(=O)Nc4ccc5c(c4)OCO5)cccc3C(=O)N([C@H](C)CO)C[C@@H]2C)cc1	0	-3	15*	-6
C[C@H](CO)N1C[C@H](C)[C@H](CN(C)C(=O)Nc2ccc3c(c2)OCO3)Oc2ccc(NC(=O)c3ccncc3)cc2C1=O	0	1	-5	-4
SMILES	FGF22 binding	CASP6 VEID inh	SIRT5 block	ERAP1 inh
COc1ccc(NC(=O)N(C)C[C@H]2Oc3c(cccc3N(C)C)C(=O)N([C@@H](C)CO)C[C@@H]2C)cc1	-1	1	-3	1
O=C1C2C3C=CC(C3)C2S(=O)(=O)C2C3C=CC(C3)C12 (stereo not given)	43*	9	/	2
COc1ccccc1CNC(=O)C[C@H]1C[C@H]2c3cc(N(C)C)ccc3O[C@H]2[C@@H](CO)O1	-1	5	-5	-2
C[C@@H]1CCCCO[C@H](CN(C)C(=O)Nc2ccc3c(c2)OCO3)[C@H](C)CN([C@H](C)CO)C(=O)c2cc(NC(=O)c3ccccc3)ccc2O1	1	-1	2	0
O=C(/C=C/c1ccc(Br)o1)Nc1nccs1	44*	18	-2	1
Cc1cc(C)n2cc(CSc3nncn3C)nc2n1	43*	0	-7	0
Cc1noc(C)c1NC(=O)Nc1ccc2c(c1)C(=O)N([C@H](C)CO)C[C@@H](C)[C@@H](CN(C)CC1CCCCC1)OCCCC[C@H](C)O2	0	-2	2	0
Cn1c(N)c(C(=O)COC(=O)c2ccc(Cl)nc2)c(=O)n(C)c1=O	43*	1	-7	1
C[C@@H](NC(=O)C[C@H]1C[C@@H]2c3cc(NC(=O)CN(C)C)ccc3O[C@@H]2[C@@H](CO)O1)c1ccccc1	0	-1	8	-1
Cc1cccc(C)c1NC(=O)N1CC=CCC1	/	-4	-2	-7
O=C(NCC[C@@H]1CC[C@@H](NS(=O)(=O)c2cccc(F)c2)[C@@H](CO)O1)C1CCOCC1	0	-1	38*	0
Cc1ccc(-c2cc(C(=O)NCCc3ccc(S(N)(=O)=O)cc3)c3ccccc3n2)cc1	0	2	-19	-1
Cc1ccc(-n2c(C)nnc2SCC(=O)NNC(=O)c2ccco2)cc1	44*	-2	-4	0
COc1ccccc1CNC(=O)C[C@H]1CC[C@H]2[C@@H](COc3ccc(NC(C)=O)cc3C(=O)N2C)O1	0	/	/	/
CC(C)[C@@H](C(=O)N[C@@H](CCc1ccc(O)cc1)C(=O)O)N(C)C(=O)[C@H](CO)NC(=O)[C@@H](O)[C@H](N)CCCCCCCCl	0	-4	-1	62*
COc1cc(/C=C2\C(=N)N3N=C(S(C)(=O)=O)SC3=NC2=O)ccc1OS(=O)(=O)c1ccc(C)cc1	/	50*	13	7
O=C(CCN1CCCCC1)NCC[C@@H]1CC[C@H](NC(=O)C2CCOCC2)[C@@H](CO)O1	0	-1	12	3
Cc1ccc2c(C)c(C(=O)Nc3ccc(S(N)(=O)=O)cc3)oc2c1C	0	-3	-4	-6
COc1ccc(NC(=O)N(C)C[C@@H]2OCCCC[C@@H](C)Oc3ccc(NC(=O)Nc4ccc5c(c4)OCO5)cc3C(=O)N([C@H](C)CO)C[C@H]2C)cc1	-1	2	15*	1
